The text below walks through data of article PMC12136788.

The chains are these.
B1: ENSG00000150403:stop:overlap|stop_codon|ENSG00000150403|stop_codon|NA|stop_codon (ssRNA)
RNA: GGGAGUUCUACAGUCCGACGAUCUGUCCAGGUUCCUCAUGGGCAGUGCUCGGGGUGACAAAGAAGGCAACAGAACAGCCCUCUAGCAGAGCGUCAGUGCAGUCGUGUUAUCCCGGCUUUUACAGAAUAUUCUUGUCCUAUUUUCAACAGAGGAUUGAGCAUCA
B2: chr1:37566712:37566813:+|3pUTR|ENSG00000163879|unk|FALSE|unique (ssRNA)
RNA: GGGAGUUCUACAGUCCGACGAUCGCUUUAUUUCCCUAGCACUGGUGAAGGGCUUCAACUGUCAAACCUCAGAACAAAUGCAUUAGGGCCUUAGAAAUGUCAAUGGGGCAGGAAGAAAACACAAUUUCUAACUGCCUGUUUUUGCAACAGAGGAUUGAGCAUCA
B3: chr16:16142165:16142266:+|3pUTR|ENSG00000103222|msi1|total|mutant (ssRNA)
RNA: GGGAGUUCUACAGUCCGACGAUCAUUGAUGUGGGGUAAAUAUUAAGGAGAUGGCCUCAUGGGAAUUUGACCUUGACCCGAAACCGAGACUGAGAGUGAGCAACCAGCUGGAAGGUACUAUGCCAGUCCCCGCAGAAAAAUGUGCAACAGAGGAUUGAGCAUCA
B4: chr20:4701031:4701132:+|3pUTR|ENSG00000171867|msi1|total|mutant (ssRNA)
RNA: GGGAGUUCUACAGUCCGACGAUCCACCGUUUCUGUAAUUGGCUUUUGAAUCAAAGAACCGGGAGACAAUCUAAAAAAUAUCUCCGGUUGGAGAUGACAGAAAUAUGAUUGAUUUGAAGUGGAAAAAGAAAUUCUGUUAAUGUUCAACAGAGGAUUGAGCAUCA
B5: chr19:21059139:21059240:+|3pUTR|ENSG00000118620|unk|total|mutant (ssRNA)
RNA: GGGAGUUCUACAGUCCGACGAUCGUAAAAAUGAAAAUAUUUAAUCCAAAAUUAAGUCUAUGUAAAUAUCAGAGAAUUUACUGCCGAAAUAUAUAAGGCACUGAGACUUCAGAUAUUAUACUAAAUCAGAGUGCUGAGUACCGACAACAGAGGAUUGAGCAUCA
B6: chr17:42200006:42200107:-|3pUTR|ENSG00000173757|unk|total|mutant (ssRNA)
RNA: GGGAGUUCUACAGUCCGACGAUCAAGCUGCCGUUUGCCUUGGCUUGGUUUCAUACACUGAUUUAUUUUUCUAUGCCAGGCAGCCGAGUCUCUCUGCCUCUGAGGAGCAGGCUACCCGCAUCCCACUCAGCCCCUCCCUACCCCCAACAGAGGAUUGAGCAUCA
B7: chr20:3582170:3582271:+|CDS|ENSG00000088812|msi1|FALSE|bound_elsewhere (ssRNA)
RNA: GGGAGUUCUACAGUCCGACGAUCGGCCUUCGGAAGAUCAAUGUGUCCUACUGGUGCUGGGAAGAUAUGUCCCCAUUUACAAAUAGUUUACUACAGUGGAUGCCGUCUGAGCCCAGUGAUGCUGGAUUCUGUGGAAUUUUAUCACAACAGAGGAUUGAGCAUCA
B8: chr3:10101824:10101929:+|3pUTR|ENSG00000144554|unk|total|mutant (ssRNA)
RNA: GGGAGUUCUACAGUCCGACGAUCAAAAUCUCUGAGUCAUGAUUCUGGACUUUGGGAGCCCGUUUUGAAACUCUGAUUUAUUGCCGAACUCCGGCUUGUACCAAUUUUACAAAUAAAUUCUGUUCUAAGUUCUGCCUCAGUUGCCAACAGAGGAUUGAGCAUCA
B9: ENSG00000166086:stop:overlap|stop_codon|ENSG00000166086|stop_codon|NA|stop_codon (ssRNA)
RNA: GGGAGUUCUACAGUCCGACGAUCUCCUGCUGCUGCUUUUCAGGGAGUCAAGUCUAGUCUGCUUUCCAAGGCUGCAUUCUAAGUAGUGAAGCCUCAACUUCAUAUUUACCUAAAGCAGGACACCACACUCUUCCCCUGGCAGCCCAACAGAGGAUUGAGCAUCA
B10: chr1:173734013:173734119:+|CDS|ENSG00000076321|unk|FALSE|unique (ssRNA)
RNA: GGGAGUUCUACAGUCCGACGAUCCAUUGACGAGAGGGCUAUGGAAUUACUGAUUGACUUUGCGUAUACCUCCCAGAUAACAGUAGAAGAGGGCAAUGUUCAGACUCUUCUGCCAGCUGCUUGCCUCCUCCAGCUGGCAGAAAUCAACAGAGGAUUGAGCAUCA
B11: chr10:73251842:73251943:-|CDS|ENSG00000182180|msi1|FALSE|unique (ssRNA)
RNA: GGGAGUUCUACAGUCCGACGAUCUCGGCCGUUCUACCGCAUUGUGGCUGCUCACAACAAGUGUCCCAGGGAUGGCCGUUUCGUAGAGCAGCUGGGCUCCUAUGAUCCAUUGCCCAACAGUCAUGGAGAAAAACUCGUUGCCCUCAACAGAGGAUUGAGCAUCA
B12: chr7:44121865:44121972:-|CDS|ENSG00000106628|unk|FALSE|unique (ssRNA)
RNA: GGGAGUUCUACAGUCCGACGAUCGUGCCAGUGGCAACCUACACCAACUCCUCACAACCCUUCCGGCUAGGAGAGCGCAGCUUUAGCCGGCAGUAUGCCCACAUUUAUGCCACCCGCCUCAUCCAAAUGAGACCCUUCCUGGAGCAACAGAGGAUUGAGCAUCA
B13: chr6:31137533:31137950:-|three_prime_utr|ENSG00000204538|control|control|control (ssRNA)
RNA: GGGAGUUCUACAGUCCGACGAUCGCAUCUCCAGGCACCCACGCCCUCUCCACCCUCUGAUUCCCCGUGAAUUCUUCCCAAUUUAGCCUGUCUCCUUAAACCUCUUCCUCAUUCCCUCGGUUUUAUUCUGAACCCGUAAGGUGGCAACAGAGGAUUGAGCAUCA
B14: ENSG00000136451:be:win_2501|3pUTR|ENSG00000136451|bound_else_gene|NA|bound_elsewhere_windowed (ssRNA)
RNA: GGGAGUUCUACAGUCCGACGAUCUCCCAAUCAGAGCCUGUUGAUAUUACAACAGGGACAGAUGUGUUAGUUGCUCACUAGAGUUUAUGUCUUAUAUUAAAUUGUAUACAGUUUUUAUUCUAACCACUAACUAGGUAGUGUAUGCAACAGAGGAUUGAGCAUCA
B15: ENSG00000136451:be:win_2551|3pUTR|ENSG00000136451|bound_else_gene|NA|bound_elsewhere_windowed (ssRNA)
RNA: GGGAGUUCUACAGUCCGACGAUCUCACUAGAGUUUAUGUCUUAUAUUAAAUUGUAUACAGUUUUUAUUCUAACCACUAACUAGGUAGUGUAUGCCCCUUCAGAACAUGCAGAGUGUAUCUUUUUUUAAAUUUCUCCUUCCGUUCAACAGAGGAUUGAGCAUCA
B16: chr1:214663888:214664008:+|3pUTR|ENSG00000117724|msi1|total|mutant (ssRNA)
RNA: GGGAGUUCUACAGUCCGACGAUCAGGAGAAAACAAUUCCUCCGAAGUCUUAAAUAUAUUGUACUCUUCCGAUCUCCCAUGUGCCGGUAUUGAAAAAGUUUGGAAGCACUGAUCACCUGUCCGCAUUGCCAUUCCUCUACUGCACAACAGAGGAUUGAGCAUCA
B17: chr9:76611375:76614569:-|three_prime_utr|ENSG00000106772|control|control|control (ssRNA)
RNA: GGGAGUUCUACAGUCCGACGAUCAUGUUACCUUUUUCCACUUUGCACUACCUGGUGCCAUUCUAAAUUUCUAAGGGGAAAAAUAGAAAGUUUGUUUACUCUUAAGAUAUUUUAUGAAAUUGUGUGUACUUUCCUAUUUUGCCACAACAGAGGAUUGAGCAUCA
B18: chr6:57184343:57184440:+|3pUTR|ENSG00000112208|msi1_unk|FALSE|overlapping (ssRNA)
RNA: GGGAGUUCUACAGUCCGACGAUCUCUUCAGUUUUGUGAAUAACAAAACUAGCAAUAUUUUAAUUAUCUAUCUAGAGAUUUUUUAGAUUGAAUUCUUGUCUUGUACUAGGAUCUAGCAUAUUUCACUAUUCUGUGGAUGAAUACCAACAGAGGAUUGAGCAUCA
B19: chr12:89642165:89642281:-|CDS|ENSG00000070961|unk|FALSE|bound_elsewhere (ssRNA)
RNA: GGGAGUUCUACAGUCCGACGAUCGCCAAAAACCUUUCUUCAAUUAGUAUGGGAAGCAUUACAAGAUGUCACUUUAAUUAUAUUAGAAAUUGCAGCCAUAGUAUCAUUGGGCCUUUCUUUUUAUCAGCCUCCAGAAGGGGAUAACAACAGAGGAUUGAGCAUCA
B20: chr1:214663888:214664008:+|3pUTR|ENSG00000117724|msi1|FALSE|bound_elsewhere (ssRNA)
RNA: B16 RNA with C41U, C42A, C68U, C69A, C83U, C84A, C120U, C121A
B21: ENSG00000136451:be:win_2451|3pUTR|ENSG00000136451|bound_else_gene|NA|bound_elsewhere_windowed (ssRNA)
RNA: GGGAGUUCUACAGUCCGACGAUCUUUAAAUUGGAAGACGCUGGAGGCACUGGGAUGUGAUAUGCCCCUCUCUCUCCCAAUCAGAGCCUGUUGAUAUUACAACAGGGACAGAUGUGUUAGUUGCUCACUAGAGUUUAUGUCUUACAACAGAGGAUUGAGCAUCA
B22: chr13:110149936:110150037:-|3pUTR|ENSG00000187498|msi1|FALSE|unique (ssRNA)
RNA: GGGAGUUCUACAGUCCGACGAUCUUCUUGUAUUAUAAUUAAUUUUCUACCCCCAGAGAUAAAUGUUUGUUUAUAUCACUGUCUAGCUGUUUCAAAAUUUAGGUCCCUUGGUCUGUACAAAUAAUAGCAAUGUAAAAAUGGUUUCAACAGAGGAUUGAGCAUCA
B23: chr13:110149936:110150037:-|3pUTR|ENSG00000187498|msi1|total|mutant (ssRNA)
RNA: B22 RNA with U83C, A84C, U99C, A100C, U124C, A125C
B24: ENSG00000070961:be:win_251|CDS|ENSG00000070961|bound_else_gene|NA|bound_elsewhere_windowed (ssRNA)
RNA: GGGAGUUCUACAGUCCGACGAUCUGUUUGGAAAGAAUUUUAUACCUCCUAAAAAGCCAAAAACCUUUCUUCAAUUAGUAUGGGAAGCAUUACAAGAUGUCACUUUAAUUAUAUUAGAAAUUGCAGCCAUAGUAUCAUUGGGCCCAACAGAGGAUUGAGCAUCA
B25: ENSG00000070961:be:win_301|CDS|ENSG00000070961|bound_else_gene|NA|bound_elsewhere_windowed (ssRNA)
RNA: GGGAGUUCUACAGUCCGACGAUCUUAGUAUGGGAAGCAUUACAAGAUGUCACUUUAAUUAUAUUAGAAAUUGCAGCCAUAGUAUCAUUGGGCCUUUCUUUUUAUCAGCCUCCAGAAGGGGAUAAUGCACUUUGUGGAGAAGUUCAACAGAGGAUUGAGCAUCA

Residue numbers refer to the chain shown, from its start. The full ranking holds about 5,800 sequences; the median of “enrichment r” is about 0.54, and the highest 2% start at about 16. Many of the other results were omitted from the sample, so the highest values are more common in it than they were.

The assay deals with MSI1 full-length (mouse, UniProt Q61474 1-362). In words: nsRBNS (natural sequence RNA bind-n-seq); RBNS binding buffer (assumed for nsRBNS): 25 mM Tris pH 7.5, 150 mM KCl, 3 mM MgCl2, 0.01% Triton X-100, 500 ug/ml BSA, 20 U/ml SUPERase-In, 4 C; UNK is unkempt and MSI1 is Musashi-1; names of the RNAs are library labels; protein concentration not given here; high values mean tight binding.
Sequence of MSI1 full-length (Q61474 whole entry): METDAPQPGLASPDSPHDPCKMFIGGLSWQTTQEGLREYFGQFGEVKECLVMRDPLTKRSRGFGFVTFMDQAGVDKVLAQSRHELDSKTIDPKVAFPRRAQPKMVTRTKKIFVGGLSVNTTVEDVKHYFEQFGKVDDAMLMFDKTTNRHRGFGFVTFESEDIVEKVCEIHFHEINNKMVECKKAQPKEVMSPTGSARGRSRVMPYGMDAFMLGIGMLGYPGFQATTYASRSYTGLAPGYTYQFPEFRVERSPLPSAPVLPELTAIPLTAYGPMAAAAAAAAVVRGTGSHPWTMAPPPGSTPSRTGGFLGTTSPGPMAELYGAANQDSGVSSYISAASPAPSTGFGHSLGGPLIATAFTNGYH
With B1, the binding signal amounted to 0.829 enrichment R.

Turning to B2, the binding signal was determined as 0.39 enrichment R.

The molecule B3 had a binding signal of 0.411 enrichment R.

Take B4: the binding signal was found to be 0.277 enrichment R.

As to B5, the binding signal was 4.16 enrichment R.

For the molecule B6, the binding signal amounted to 0.705 enrichment R.

With B7, the binding signal was 0.86 enrichment R.

As to B8, the binding signal was found to be 0.338 enrichment R.

In turn, B9 had a binding signal of 0.461 enrichment R.

With B10, the binding signal was 1.23 enrichment R.

In turn, B11 registered a binding signal of 0.318 enrichment R.

Regarding B12, the binding signal stood at 0.629 enrichment R.

B13 displayed a binding signal of 0.944 enrichment R.

In turn, B14 displayed a binding signal of 25.2 enrichment R.

Regarding B15, the binding signal is 10.4 enrichment R.

The molecule B16 had a binding signal of 0.406 enrichment R.

With B17, the binding signal was 1.45 enrichment R.

Take B18: the binding signal was 4.43 enrichment R.

On to B19, for which the binding signal turned out to be 9.09 enrichment R.

B20 displayed a binding signal of 16.4 enrichment R.

For B21, the binding signal came out at 1.47 enrichment R.

B22 yielded a binding signal of 30.3 enrichment R.

In the case of B23, the binding signal is 3.28 enrichment R.

Turning to B24, the binding signal stood at 17.2 enrichment R.

B25 had a binding signal of 9.77 enrichment R.
